Experimental findings from PubChem BioAssay (NCI) are described below.

This is part of a sample that, as a whole, favours compounds with a hit. Of some 83,000 tested, about 20% had one in any assay.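 The endpoint reported here, percent growth, reads 100 for growth as untreated, 0 for no net growth and -100 for all cells dead.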 Values without a mark were called inactive. Calls of active or inactive are those of the source. The calls were made as follows: active = growth percent below 10; inactive = the rest.

What all share (experiment): NCI-60 one-dose screen, 48 h (100 = growth as untreated, 0 = no growth, -100 = all killed)
One assay deals with HCT-15 colon. As to conditions: 10 µM.
Another assay deals with HT29 colon. Conditions: 10 µM.
A further assay relates to SNB-75 CNS. As to conditions: 10 µM.
The next assay has as its system SNB-19 CNS. As to conditions: 10 µM.
For the next assay, the system named is U251 CNS. Conditions: 10 µM.
The subject of a further assay is PC-3 prostate. As to conditions: 10 µM.
Another assay relates to SK-MEL-5 melanoma. Conditions: 10 µM.
The test system of another assay is UACC-62 melanoma. As to conditions: 10 µM unless noted.
The next assay concerns SK-MEL-28 melanoma. As to conditions: 10 µM.
The test system of the next assay is SK-MEL-2 melanoma. Conditions: 10 µM.
For the next assay, the system named is EKVX NSCLC. Conditions: 10 µM.
The test system of a further assay is SN12C renal. As to conditions: 10 µM.
A further assay deals with UO-31 renal. Conditions: 10 µM.
For another assay, the system named is TK-10 renal. Conditions: 10 µM unless noted.
The subject of a further assay is ACHN renal. As to conditions: 10 µM.
The test system of another assay is A498 renal. As to conditions: 10 µM.
The subject of another assay is CCRF-CEM leukemia. Conditions: 10 µM.
The test system of the next assay is MOLT-4 leukemia. Conditions: 10 µM.
In another assay the test system is CAKI-1 renal. Conditions: 10 µM.
The next assay concerns LOX IMVI melanoma. Conditions: 10 µM.

For the compound `CCOC(=O)CSc1c([N+](=O)[O-])ncn1C`, the growth is 93.7% in the assay with HCT-15 colon; 104% in the assay on HT29 colon; 98.4% in the assay on SNB-75 CNS; 99.6% in the assay on SNB-19 CNS; 97.9% in the assay on U251 CNS; 106% with PC-3 prostate. The growth in the assay on SK-MEL-5 melanoma was 96.2%; in the assay with UACC-62 melanoma it was 97.8%; in the assay with SK-MEL-28 melanoma it was 92.6%; with SK-MEL-2 melanoma, 95.4%; with EKVX NSCLC, 95.6%; with SN12C renal it was 102%. Moreover, the growth was 89.8% in the assay on UO-31 renal; 94.2% in the assay with TK-10 renal; 101% in the assay with ACHN renal; 114% in the assay on A498 renal; 94.8% in the assay with CCRF-CEM leukemia; 94.8% in the assay on MOLT-4 leukemia.
For the compound `Cc1ncc(C#N)c(N)n1`, the growth was 100% in the assay with HCT-15 colon; 112% with HT29 colon; 77.8% with SNB-75 CNS; 102% in the assay on SNB-19 CNS; 100% with U251 CNS; 90% in the assay with PC-3 prostate. In addition, the growth with SK-MEL-5 melanoma was 89.9%; in the assay on UACC-62 melanoma, 99.7%; in the assay with SK-MEL-28 melanoma, 102%; in the assay with SK-MEL-2 melanoma, 106%; with SN12C renal, 103%; with UO-31 renal it was 85.7%. The growth in the assay on TK-10 renal was 109%; with ACHN renal, 121%; in the assay with CAKI-1 renal it was 92.9%; in the assay on A498 renal, 87.1%; in the assay with CCRF-CEM leukemia it was 126%; with MOLT-4 leukemia, 102%.
For `c1ccc(Cc2ccccc2)cc1`, the growth was 99% with HCT-15 colon; 118% in the assay with HT29 colon; 98.9% with SNB-75 CNS; 104% with SNB-19 CNS; 103% in the assay with U251 CNS; 82.8% in the assay with PC-3 prostate. The growth in the assay on SK-MEL-5 melanoma is 116%; in the assay with UACC-62 melanoma it was 103%; with SK-MEL-28 melanoma, 112%; in the assay with EKVX NSCLC, 102%; in the assay on SN12C renal it was 95.1%; in the assay on TK-10 renal, 99%. Moreover, the growth is 107% in the assay with ACHN renal; 85.7% in the assay on CAKI-1 renal; 102% with A498 renal; 104% in the assay with CCRF-CEM leukemia; -26.2% (active) with MOLT-4 leukemia.
As to `CCCNc1ccc(C2=NCCCN2)cc1`, the growth was 97.8% in the assay with HCT-15 colon; 96% with HT29 colon; 84.2% in the assay with SNB-75 CNS; 102% in the assay with SNB-19 CNS; 87.4% in the assay on U251 CNS; 94.6% with PC-3 prostate. The growth in the assay on SK-MEL-5 melanoma was 97.5%; in the assay on LOX IMVI melanoma, 95.1%; with SK-MEL-28 melanoma, 114%; in the assay with SK-MEL-2 melanoma, 102%; with SN12C renal, 109%; with UO-31 renal it was 81.7%. The growth was 102% in the assay with ACHN renal; 101% with CAKI-1 renal; 71.7% in the assay on A498 renal; 99.1% with CCRF-CEM leukemia; 93.7% in the assay with MOLT-4 leukemia.
Turning to `Nc1ccc(CC(=O)O)c(N)c1`, the growth in the assay on HCT-15 colon is 106%; in the assay with HT29 colon, 107%; in the assay on SNB-75 CNS it was 93.1%; in the assay with SNB-19 CNS, 97%; in the assay on U251 CNS, 101%; with SK-MEL-5 melanoma it was 99.2%. The growth with UACC-62 melanoma was 93.3%; with LOX IMVI melanoma, 101%; in the assay on SK-MEL-28 melanoma, 101%; in the assay on SK-MEL-2 melanoma it was 113%; with EKVX NSCLC it was 101%; in the assay on SN12C renal, 102%. Besides, the growth in the assay on UO-31 renal is 89%; in the assay with TK-10 renal, 105%; in the assay with ACHN renal, 104%; in the assay with CAKI-1 renal it was 89%; in the assay on A498 renal, 62.8%; with CCRF-CEM leukemia it was -27.4% (active). In addition, the growth in the assay with MOLT-4 leukemia is 101%.
With `CCOC(=O)c1[nH]c(C)c(C(C)=O)c1C`, the growth was 103% in the assay on HCT-15 colon; 93% with HT29 colon; 78.2% with SNB-75 CNS; 94.4% in the assay on SNB-19 CNS; 91.2% in the assay on U251 CNS; 93.4% with SK-MEL-5 melanoma. Also, the growth is 100% in the assay on UACC-62 melanoma; 82.2% with LOX IMVI melanoma; 97.4% in the assay on SK-MEL-28 melanoma; 122% in the assay on SK-MEL-2 melanoma; 100% in the assay with EKVX NSCLC; 90.8% in the assay on SN12C renal. The growth is 79.3% in the assay with UO-31 renal; 98.4% with TK-10 renal; 97% in the assay on ACHN renal; 87.3% in the assay with CAKI-1 renal; 91% in the assay on A498 renal; 91.6% in the assay with CCRF-CEM leukemia. The growth with MOLT-4 leukemia was 59.1%.
Consider `Cc1ccc(C(=O)NC2c3ccccc3Oc3ccccc32)cc1`, for which the growth was 39.6% in the assay with HCT-15 colon; 23.4% in the assay with HT29 colon; 34.9% in the assay on SNB-75 CNS; 49% with SNB-19 CNS; 56.5% in the assay with U251 CNS; 53.4% in the assay with PC-3 prostate. Moreover, the growth in the assay with SK-MEL-5 melanoma was 62.7%; in the assay with LOX IMVI melanoma, 45%; in the assay with SK-MEL-28 melanoma, 61.4%; with SK-MEL-2 melanoma, 66.4%; with EKVX NSCLC, 64.6%; in the assay on UO-31 renal, 34.4%. In addition, the growth in the assay with TK-10 renal is 54.4%; in the assay with ACHN renal, 40%; with CAKI-1 renal, 64.9%; in the assay with A498 renal, 43.5%; with CCRF-CEM leukemia it was 56.7%; in the assay on MOLT-4 leukemia it was 45.5%.
Regarding `Cc1cccc(CO)c1`, the growth in the assay on HCT-15 colon was 105%; with HT29 colon it was 108%; with SNB-75 CNS, 95.1%; with SNB-19 CNS, 107%; with U251 CNS, 94.5%; in the assay on SK-MEL-5 melanoma, 99.7%. Also, the growth in the assay with UACC-62 melanoma is 104%; in the assay on LOX IMVI melanoma, 100%; in the assay with SK-MEL-28 melanoma, 109%; with SK-MEL-2 melanoma it was 110%; in the assay with EKVX NSCLC, 113%; in the assay on SN12C renal, 106%. Also, the growth in the assay with UO-31 renal is 92.9%; in the assay on TK-10 renal it was 108%; in the assay on ACHN renal, 111%; in the assay on CAKI-1 renal it was 100%; in the assay on A498 renal it was 108%; in the assay with CCRF-CEM leukemia it was 110%. The growth in the assay with MOLT-4 leukemia is 106%.
With `Nc1ccc(NC(=O)c2cccc(N)c2)cc1`, the growth with HCT-15 colon was 101%; in the assay with HT29 colon, 105%; with SNB-75 CNS it was 91.3%; in the assay on SNB-19 CNS, 94.8%; with U251 CNS it was 96.2%; with PC-3 prostate, 82.9%. The growth was 103% in the assay with SK-MEL-5 melanoma; 96.5% in the assay with UACC-62 melanoma; 104% in the assay with SK-MEL-28 melanoma; 86.6% in the assay with EKVX NSCLC; 99.5% in the assay with SN12C renal; 123% in the assay on TK-10 renal. Besides, the growth is 97.8% in the assay with ACHN renal, 56.4% with CAKI-1 renal, 90.6% in the assay with A498 renal and 88.8% in the assay with CCRF-CEM leukemia.
